According to PubChem BioAssay AID1159580 (chemical genetic matrix, 2015):
The whole screen tested about 5,500 compounds, of which about 2,000 (36%) were called active. Another 18% or so got no clear call; they are omitted. Cut-off read from the data, not from the text of the source: active = normalized growth mostly below about 0.91 (no sharp cut-off); inconclusive = no clear call, values can overlap the other calls; inactive = mostly above about 0.92. The list shows a part of the results.

Assay: chemical genetic growth profiling, strain panel (AID 1159580);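 note: tested at 20 µM; growth read once vehicle control cultures reached saturation at 30 °C; 1 = growth at the plate median or of vehicle wells; lower values mean less growth of the strain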
Conditions: S. cerevisiae deletion strains, growth OD

Measured: normalized growth

CCn1cc(C(=O)O)c(=O)c2ccc(Cc3ccccc3)nc21
inactive: locus YAL013W, strain DEP1, hits give low values 1.03 | locus YAL040C, strain CLN3, hits give low values 1 | locus YCL061C, strain MRC1 (second series), hits give low values 1.01 | locus YDR363W, strain ESC2, hits give low values 1.01 | locus YER002W, strain NOP16, hits give low values 0.964 | locus YGR078C, strain PAC10, hits give low values 0.971 | locus YJR075W, strain HOC1, hits give low values 1.02 | locus YMR263W, strain SAP30, hits give low values 1 | locus YMR307W, strain GAS1, hits give low values 1 | locus YNL128W, strain TEP1, hits give low values 0.988 | locus YNL153C, strain GIM3, hits give low values 0.923 | locus YNL175C, strain NOP13, hits give low values 0.972 | locus YNL197C, strain WHI3, hits give low values 0.942 | locus YNL224C, strain SQS1, hits give low values 0.965 | locus YNL322C, strain KRE1, hits give low values 0.991 | locus YOR083W, strain WHI5 (second series), hits give low values 1.09 | locus YPL241C, strain CIN2, hits give low values 1.01
